In ChEMBL document CHEMBL1201862, “PubChem BioAssay data set” (2004):
The campaign covered roughly 400,000 compounds. About 2,100 (0.53%) were called active. About 14% were inconclusive and are not listed. The sample holds actives, similar compounds and a random draw of the others, so the mix is not that of the screen. No rule for the calls is given here.

biological target: Ataxin-2 (Homo sapiens) (UniProt Q99700); assay: qHTS for Inhibitors of ATXN expression.; assay type: functional
Sequence (Q99700 whole entry): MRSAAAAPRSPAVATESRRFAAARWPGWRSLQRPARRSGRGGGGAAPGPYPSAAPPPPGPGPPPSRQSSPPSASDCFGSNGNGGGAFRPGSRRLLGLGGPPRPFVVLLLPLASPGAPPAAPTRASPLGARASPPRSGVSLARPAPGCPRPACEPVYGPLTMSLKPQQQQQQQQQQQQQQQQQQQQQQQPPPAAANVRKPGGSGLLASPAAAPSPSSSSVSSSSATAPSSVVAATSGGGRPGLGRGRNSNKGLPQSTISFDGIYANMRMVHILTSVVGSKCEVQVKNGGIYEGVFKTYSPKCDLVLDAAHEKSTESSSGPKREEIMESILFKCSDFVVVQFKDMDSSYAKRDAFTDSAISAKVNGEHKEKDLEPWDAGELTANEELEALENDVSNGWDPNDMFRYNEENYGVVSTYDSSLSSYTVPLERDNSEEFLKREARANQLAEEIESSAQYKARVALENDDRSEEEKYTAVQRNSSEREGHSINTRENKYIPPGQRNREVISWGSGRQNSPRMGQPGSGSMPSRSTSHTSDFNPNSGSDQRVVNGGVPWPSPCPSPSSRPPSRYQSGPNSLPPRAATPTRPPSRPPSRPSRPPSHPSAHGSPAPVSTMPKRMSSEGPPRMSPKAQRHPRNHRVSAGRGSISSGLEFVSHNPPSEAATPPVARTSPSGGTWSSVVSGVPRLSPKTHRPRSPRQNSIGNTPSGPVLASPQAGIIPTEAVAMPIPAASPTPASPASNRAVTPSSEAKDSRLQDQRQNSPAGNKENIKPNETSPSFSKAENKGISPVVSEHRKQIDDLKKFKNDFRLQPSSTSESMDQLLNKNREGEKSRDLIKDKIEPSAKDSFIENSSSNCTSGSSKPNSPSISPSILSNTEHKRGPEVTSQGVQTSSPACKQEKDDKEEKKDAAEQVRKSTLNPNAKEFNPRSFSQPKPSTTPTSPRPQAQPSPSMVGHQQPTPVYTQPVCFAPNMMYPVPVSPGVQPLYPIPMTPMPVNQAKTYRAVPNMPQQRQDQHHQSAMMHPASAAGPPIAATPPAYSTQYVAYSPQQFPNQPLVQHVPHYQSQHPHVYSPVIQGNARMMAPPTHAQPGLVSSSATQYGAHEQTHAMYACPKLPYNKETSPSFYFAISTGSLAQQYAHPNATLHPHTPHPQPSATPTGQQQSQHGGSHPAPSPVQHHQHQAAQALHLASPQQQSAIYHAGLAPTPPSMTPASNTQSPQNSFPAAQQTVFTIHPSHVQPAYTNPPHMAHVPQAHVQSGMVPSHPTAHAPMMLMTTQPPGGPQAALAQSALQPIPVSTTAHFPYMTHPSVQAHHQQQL

SMILES | Potency
COc1c(Br)cc(/C=N/n2c(S)nnc2-c2ccccc2)c(O)c1Br | inactive
CCCn1c(=N)c(C(=O)NCc2ccco2)cc2c(=O)n3cc(C)ccc3nc21 | inactive
CCC/C=N/Nc1nc2ccccc2s1 | inactive
Cc1cccc(N2C(=O)c3cccc4c(N(C)CCO)ccc(c34)C2=O)c1 | inactive
NC1=NC[C@H](c2ccccc2)N1CCc1cc(C(F)(F)F)cc(C(F)(F)F)c1 | 28.2 µM (active)
C=CCn1c(=N)c(C(=O)NCCCOC)cc2c(=O)n3cccc(C)c3nc21 | inactive
CCN1/C(=C/c2ccc3cc(C)ccc3[n+]2CC)Sc2ccccc21 | 14.1 µM (active)
Cc1cccc(C)c1NC(=O)CN1C(=O)COc2ccccc21 | inactive
Nc1c(C(=O)N2CCCC2)sc2nc(-c3ccccc3)ccc12 | inactive
Cn1nc(-c2ccccn2)nc2c(=O)n(C)c(=O)nc1-2 | 17.8 µM (active)
COc1ccc(CN(CCC(c2ccccc2)c2ccc(OC(C)C)cc2)C(=O)CCl)cc1OC (stereo not drawn) | 6.31 µM (active)
O=c1c2cc([N+](=O)[O-])cc([N+](=O)[O-])c2[nH]n1-c1ccccc1 | 22.4 µM (active)
Cc1c2c(n3c(nc4ccccc43)c1C#N)N(CCN1CCOCC1)CC2 | inactive
CCc1nc2ccccc2c(C(=O)OCC(=O)C(C)(C)C)c1C | inactive
O=C(CCSc1ccc(Cl)cc1)Nc1cccnc1 | inactive
COc1cccc(/C=C2\SC(=S)N(CC(=O)N(C)C3CCS(=O)(=O)C3)C2=O)c1 (stereo not drawn) | 35.5 µM (active)
CN(C)S(=O)(=O)c1cccc(NC(=O)Cn2cc(C(F)(F)F)cc(Cl)c2=O)c1 | inactive
Cc1nc2ccccc2nc(C)c1=NOCc1cccc(F)c1 | inactive
CCc1ccccc1N1CC(c2nnc(NC(=O)c3ccco3)s2)CC1=O (stereo not drawn) | inactive
NCCNc1ccc(C(=O)N2c3ccccc3Sc3ccccc32)cc1[N+](=O)[O-] | 14.1 µM (active)
CCOc1ccc(/C=C/C2=Cc3c(sc(NC(=O)CSc4n[nH]c(N)n4)c3C#N)C(C)(C)C2)cc1 | 39.8 µM (active)

SMILES | Potency
O=C(Oc1ccc2c(-c3ccccc3)cc(=O)oc2c1)c1cccs1 | inactive
CN(C)CCNc1ncnc2c1sc1nc(-c3ccccc3)c3c(c12)CCCC3 | 25.1 µM (active)
CC(=O)Nc1ccc2c(=O)n(-c3ccccc3)sc2c1 | 25.1 µM (active)
O=C1NCCNC1(c1c[nH]c2ccccc12)C(F)(F)F (stereo not drawn) | inactive
CS(=O)(=O)c1nc(-c2ccc(Br)cc2)cc(-c2ccccc2)c1C#N | 28.2 µM (active)
CN(/N=C/c1cc(Cl)cc(Cl)c1O)C(=S)NC(C)(C)C | inactive
CCS(=O)(=O)c1ncc(Cl)c(C(=O)Nc2ccc(C)cc2)n1 | 35.5 µM (active)
COC(=O)c1ccc(CSc2cc(C)c3ccccc3n2)o1 | inactive
Cc1ccc2nc3c(cc(C(=O)NCCc4ccccc4)c(=N)n3CCCN3CCOCC3)c(=O)n2c1 | inactive
COc1ccc(/C=C/C(=O)C2C(=O)C=C(C)OC2=O)cc1O (stereo not drawn) | inactive
CCn1c(SCC(=O)Nc2cc(C)on2)nc2sc3c(c2c1=O)CCCC3 | 10 µM (active)
COC(=O)Cc1c(C)c2ccc3c(c2oc1=O)CN(Cc1ccc(C)cc1)CO3 | inactive
COc1ccc(NC(=O)c2ccc(S(=O)(=O)N3CC(C)CC(C)C3)cc2)cc1S(N)(=O)=O (stereo not drawn) | inactive
CC1(C)OC(=O)C(/C=N\Nc2c(Cl)cc(Cl)cc2Cl)=C(O)O1 | inactive
Cc1cc(C(=O)O)ccc1-c1ccc(/C=C2\NC(=O)N(Cc3ccccc3Cl)C2=O)o1 | inactive
COc1ccc(CCNC(=O)CN(c2ccccc2)S(C)(=O)=O)cc1 | inactive
Cc1ccc(NC(=S)N(CCCN2CCCC2)Cc2cccn2Cc2ccc(Cl)cc2)cc1 | 39.8 µM (active)
COc1ccc(-c2cc(C(F)(F)F)nc(SCC(=O)Nc3ccc(C(C)=O)cc3)n2)cc1 | 31.6 µM (active)
COc1ccc(Cc2noc(CN(C)CCN3CCc4ccccc4C3)n2)cc1OC | inactive
Cc1ccc(NC(=O)C(Nc2cccc(C)c2)c2ccccc2)cc1 (stereo not drawn) | inactive
Cc1ccc(C2=CC(c3ccc(N(C)C)cc3)n3nnnc3N2)cc1 (stereo not drawn) | inactive

SMILES | Potency
O=C(Nc1ccc(S(=O)(=O)N2CCCC2)cc1)c1ccc([N+](=O)[O-])o1 | 37.7 µM (active)
O=S(=O)(Nc1nc2n(n1)C(c1ccc(F)cc1)C=C(c1ccccc1)N2)c1ccc(Cl)cc1 (stereo not drawn) | inactive
CC(O)CNCCCCOc1ccc(OCc2ccccc2)cc1 (stereo not drawn) | inactive
COc1cc(C(=O)OCc2ccc(C)cc2)cc(NC(=O)c2cccs2)c1OC | inactive
O=C(Nc1ccc2nc3n(c(=O)c2c1)CCCC3)c1cc([N+](=O)[O-])ccc1F | 22.4 µM (active)
CCc1cccc(CC)c1N1C(=O)C2=C(SCCCS2)C1=O | inactive
NC(=O)c1nsc(C(=O)N(Cc2cccnc2)C(C(=O)NC2CCCC2)c2ccc(F)cc2)c1N (stereo not drawn) | inactive
COCCCn1c(C(=O)NCCN2CCOCC2)cc2c(=O)n3ccccc3nc21 | inactive
Cc1ccc(-n2c(C)cc(C(=O)COc3cccnc3[N+](=O)[O-])c2C)cc1 | inactive
CCCCCn1nc(-c2ccccc2)c2nc3ccccc3nc21 | inactive
Cc1ccc(/N=c2\oc3cc(O)ccc3cc2C(N)=O)cc1 | inactive
O=C(c1ccc(Cl)cc1)n1cnc2ccccc21 | inactive
Cc1ccc2nc(N3CCN(C(=O)CCC(=O)O)CC3)nc(-c3ccccc3)c2c1 | inactive
CSc1ccc(CN(C)Cc2nc(O)c3ccccc3n2)cc1 | inactive
COC(=O)c1cc(-c2cc(OC)ccc2OC)nc2c1c(=O)n(C)c(=O)n2Cc1ccccc1 | inactive
CC(=O)c1c(C)[nH]c(C(=O)Nc2ccc(N3CCCCCC3)cc2)c1C | inactive
COc1ccc2c(c1)CCc1cn3nc(C)cc3nc1-2 | inactive
CC(C)c1ccc2[nH]c3c(c2c1)CCC/C3=N\NC(=O)c1ccncc1 | inactive
O=C(C#Cc1ccccc1)c1ccc([N+](=O)[O-])cc1 | 25.1 µM (active)
CCOC(=O)c1c(C)n(O)c2ccc(Cl)cc2c1=O | inactive
O=C(Cn1c(SCC(=O)Nc2ccc(F)cc2)nc2ccccc21)NCc1ccccc1Cl | 39.8 µM (active)
